Data on 40 molecules can be found in PubChem BioAssay (NCI).

The panel holds about 79,000 compounds, 15% with a hit somewhere; the sample as a whole holds those more often. A number with no mark means an inactive call. Rule as the data show it: active = growth inhibition above about 70%; inactive = the rest.

A short description of one assay: NCI Yeast Anticancer Drug Screen. Data for the sgs1 mgt1 strain (AID 161).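 Also: 0% = growth of cultures given vehicle only.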 The following applies: S. cerevisiae sgs1 mgt1 strain, at 50.0 µM, stronger effect = higher value. In outline: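 Inhibition of yeast growth, normalised to vehicle-treated controls, is reported for a strain bearing genetic alterations in DNA damage repair.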
For the molecule `CC(O)C(=O)NN` (stereo not given), the growth inhibition is -4.95%.

With `COCC(=O)c1ccccc1`, the growth inhibition was 5.3%.

As to `O=C1C2=C(Nc3cc([N+](=O)[O-])ccc3N2)OC1c1ccc2c(c1)OCO2` (stereo not given), the growth inhibition was -15.1%.

For the molecule `N#CSC1C=CS(=O)(=O)C1` (stereo not given), the growth inhibition was 19.6%.

As for `CN(C)CCN(C=O)CCN(C)C`, the growth inhibition is 4.5%.

For `CC1(C)CC23C4COC(=O)C2CCC1C3CC4=O` (stereo not given), the growth inhibition was 20.4%.

As for `CC(=O)[CH-]C(=O)c1ccccc1.CC(=O)[CH-]C(=O)c1ccccc1.CC[C@H](/C=C/C(C)[C@H]1CCC2[C@@H]3CC=C4C[C@@H]([O-])CC[C@]4(C)C3CC[C@@]21C)C(C)C.CC[O-].[Ti+4]` (stereo not given in full), the growth inhibition is -2.45%.

With `O=C(CO)c1ccccc1`, the growth inhibition is -3.8%.

For the molecule `CC1(C)CC(=O)C(/C=N/C(=S)NC2CCCCC2)=C(O)C1`, the growth inhibition is -31.5%.

For `CCNC(=O)C1CC2C=CC1C2` (stereo not given), the growth inhibition was 4.2%.

For the molecule `Cc1cc(NC(=O)N(CCCl)N=O)c(C)cc1NC(=O)c1ccccc1`, the growth inhibition was 40.5%.

Regarding `CC(=O)C1(C(C)=O)OC2c3ccccc3C=CN2C=C1C=O` (stereo not given), the growth inhibition was 14.6%.

In the case of `COc1ccccc1-c1coc2c(ccc3oc(C(C)C)cc32)c1=O`, the growth inhibition was 3.25%.

For the molecule `COc1cc(O)c(C(C)c2ccccc2)cc1N=O` (stereo not given), the growth inhibition was -4.4%.

Regarding `O=C(NC(=S)OC1CCCC1OC(=S)NC(=O)c1ccccc1)c1ccccc1` (stereo not given), the growth inhibition is -10.1%.

Take `CCOC(=O)c1ccccc1Nc1c(C(=O)OCC)cnc2cc3c(cc12)OCO3`: the growth inhibition is -9.85%.

Take `CC(=O)Nc1ccc(S(=O)(=O)NC(=O)NC(C)C)cc1`: the growth inhibition is -2.4%.

Turning to `CCOC(=O)/C=C/SCC(N)C(=O)OCC` (stereo not given), the growth inhibition was -12.9%.

Regarding `CSc1ncc2c(C#N)c3ccccn3c(=O)c2n1`, the growth inhibition is 11.2%.

With `CC(=O)c1c(C)cc(C)nc1C`, the growth inhibition is 17.4%.

With `S=C(N/N=C/c1ccc(Cl)cc1Cl)NC1CCc2ccccc21` (stereo not given), the growth inhibition is -9.7%.

`CC1CC(=O)Nc2ncccc2N1` (stereo not given): the growth inhibition was 4.2%.

For `CN(C)C1=CC(=O)NC(c2ccccc2)C1` (stereo not given), the growth inhibition was -10.6%.

On to `c1ccc(C2=NN(c3ccccc3)C3C4CCC(C4)C23)cc1` (stereo not given), for which the growth inhibition was -6.2%.

For the molecule `CN(C)c1ccc(/C=C2\CCOC2=O)cc1`, the growth inhibition was 14.3%.

With `O=[N+]([O-])C(/C=N/Nc1ccccc1)/C=N/Nc1ccccc1`, the growth inhibition was -20.8%.

For `NNc1nnnc2ccccc12`, the growth inhibition was -0.8%.

Consider `COc1ccc(CCC2(C)OCCCO2)cc1`, for which the growth inhibition is -0.85%.

As to `Nc1[nH]c(=S)[nH]c(=O)c1NS(=O)(=O)c1ccccc1`, the growth inhibition was 12.6%.

Consider `c1cncc(-c2c3ccccc3cc3ccccc23)c1`, for which the growth inhibition is 2.8%.

As to `O=C(C(=Cn1c(=O)cc[nH]c1=S)C(=O)c1ccccc1)c1ccccc1`, the growth inhibition was -27.6%.

`CC(=O)OCCC(OC(C)=O)c1ccccn1` (stereo not given): the growth inhibition was -9.1%.

Take `CCCC/C(=N/O)c1ccccc1`: the growth inhibition was -2.65%.

With `COc1cc2c(cc1OCc1ccccc1)NC(=O)C2`, the growth inhibition was 12.8%.

As for `Nc1cc(Br)cc2c1-c1ccc(Br)cc1C2=O`, the growth inhibition was 1.35%.

Turning to `CCNC(=O)c1ccccc1C(=O)c1ccccc1`, the growth inhibition was 6.55%.

As to `CC1=NN(C(=O)CC(=O)N(C(=O)c2ccccc2Cl)c2ccc(C)cc2)C(=O)C1N=Nc1ccc([N+](=O)[O-])cc1` (stereo not given), the growth inhibition was 47.5%.

As for `CC(=O)N1CCN(c2ccccc2Cl)CC1`, the growth inhibition was -18.4%.

On to `COC1=CCC=C(C(C)(C)C)C1`, for which the growth inhibition was -10.5%.

With `COc1cc(CCNC2=CC(=O)c3ncccc3C2=O)ccc1O`, the growth inhibition was -8.25%.

Another assay can be described thus: NCI Yeast Anticancer Drug Screen. Data for the cln2 rad14 strain (AID 165).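 Also: 0% = growth equal to vehicle treated cultures.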 The following applies: S. cerevisiae cln2 rad14 strain, at 50.0 µM, stronger effect = higher value. The essentials:
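Each compound was tested on cln2 rad14 yeast. Inhibition of growth was calculated against vehicle-exposed controls.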
With `CC(O)C(=O)NN` (stereo not given), the growth inhibition is -13.6%.

Regarding `COCC(=O)c1ccccc1`, the growth inhibition was 6%.

`O=C1C2=C(Nc3cc([N+](=O)[O-])ccc3N2)OC1c1ccc2c(c1)OCO2` (stereo not given): the growth inhibition is 5.75%.

`N#CSC1C=CS(=O)(=O)C1` (stereo not given): the growth inhibition was -44.1%.

`CN(C)CCN(C=O)CCN(C)C`: the growth inhibition was -9.1%.

With `CC1(C)CC23C4COC(=O)C2CCC1C3CC4=O` (stereo not given), the growth inhibition is -0.7%.

Consider `CC(=O)[CH-]C(=O)c1ccccc1.CC(=O)[CH-]C(=O)c1ccccc1.CC[C@H](/C=C/C(C)[C@H]1CCC2[C@@H]3CC=C4C[C@@H]([O-])CC[C@]4(C)C3CC[C@@]21C)C(C)C.CC[O-].[Ti+4]` (stereo not given in full), for which the growth inhibition is -2.3%.

With `O=C(CO)c1ccccc1`, the growth inhibition is 25.6%.

For `CC1(C)CC(=O)C(/C=N/C(=S)NC2CCCCC2)=C(O)C1`, the growth inhibition was 10.6%.

With `CCNC(=O)C1CC2C=CC1C2` (stereo not given), the growth inhibition was 12.6%.

Take `Cc1cc(NC(=O)N(CCCl)N=O)c(C)cc1NC(=O)c1ccccc1`: the growth inhibition was -3.4%.

Take `CC(=O)C1(C(C)=O)OC2c3ccccc3C=CN2C=C1C=O` (stereo not given): the growth inhibition was 4.45%.

`COc1ccccc1-c1coc2c(ccc3oc(C(C)C)cc32)c1=O`: the growth inhibition is -52%.

In the case of `COc1cc(O)c(C(C)c2ccccc2)cc1N=O` (stereo not given), the growth inhibition is 4.15%.

As to `O=C(NC(=S)OC1CCCC1OC(=S)NC(=O)c1ccccc1)c1ccccc1` (stereo not given), the growth inhibition is 14.5%.

In the case of `CCOC(=O)c1ccccc1Nc1c(C(=O)OCC)cnc2cc3c(cc12)OCO3`, the growth inhibition is 2.85%.

Regarding `CC(=O)Nc1ccc(S(=O)(=O)NC(=O)NC(C)C)cc1`, the growth inhibition is 20%.

With `CCOC(=O)/C=C/SCC(N)C(=O)OCC` (stereo not given), the growth inhibition is 19.6%.

As for `CSc1ncc2c(C#N)c3ccccn3c(=O)c2n1`, the growth inhibition is -1.5%.

Take `CC(=O)c1c(C)cc(C)nc1C`: the growth inhibition was 10%.

Take `S=C(N/N=C/c1ccc(Cl)cc1Cl)NC1CCc2ccccc21` (stereo not given): the growth inhibition was -33.8%.

With `CC1CC(=O)Nc2ncccc2N1` (stereo not given), the growth inhibition was -28.6%.

As to `CN(C)C1=CC(=O)NC(c2ccccc2)C1` (stereo not given), the growth inhibition was -14.2%.

In the case of `c1ccc(C2=NN(c3ccccc3)C3C4CCC(C4)C23)cc1` (stereo not given), the growth inhibition was -49%.

Consider `CN(C)c1ccc(/C=C2\CCOC2=O)cc1`, for which the growth inhibition was 4.6%.

For the molecule `O=[N+]([O-])C(/C=N/Nc1ccccc1)/C=N/Nc1ccccc1`, the growth inhibition was -6.55%.

As for `NNc1nnnc2ccccc12`, the growth inhibition was -38.2%.

As for `COc1ccc(CCC2(C)OCCCO2)cc1`, the growth inhibition was -6.75%.

With `Nc1[nH]c(=S)[nH]c(=O)c1NS(=O)(=O)c1ccccc1`, the growth inhibition is -4.85%.

For `c1cncc(-c2c3ccccc3cc3ccccc23)c1`, the growth inhibition is -8.5%.

With `O=C(C(=Cn1c(=O)cc[nH]c1=S)C(=O)c1ccccc1)c1ccccc1`, the growth inhibition is 2.95%.

Take `CC(=O)OCCC(OC(C)=O)c1ccccn1` (stereo not given): the growth inhibition was -2.95%.

As for `CCCC/C(=N/O)c1ccccc1`, the growth inhibition was -9.1%.

For the molecule `COc1cc2c(cc1OCc1ccccc1)NC(=O)C2`, the growth inhibition is -7.85%.

Regarding `Nc1cc(Br)cc2c1-c1ccc(Br)cc1C2=O`, the growth inhibition is -54.9%.

As for `CCNC(=O)c1ccccc1C(=O)c1ccccc1`, the growth inhibition was 12.8%.

Consider `CC1=NN(C(=O)CC(=O)N(C(=O)c2ccccc2Cl)c2ccc(C)cc2)C(=O)C1N=Nc1ccc([N+](=O)[O-])cc1` (stereo not given), for which the growth inhibition is 27.3%.

For the molecule `CC(=O)N1CCN(c2ccccc2Cl)CC1`, the growth inhibition was -3.45%.

For `COC1=CCC=C(C(C)(C)C)C1`, the growth inhibition was -32.1%.

With `COc1cc(CCNC2=CC(=O)c3ncccc3C2=O)ccc1O`, the growth inhibition was 4.95%.
